According to PubChem BioAssay AID777 (Sanford-Burnham Center for Chemical Genomics, 2007):
About 19,000 (20%) of roughly 96,000 compounds were called active.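 How the source made its calls: active means blocking of liver enzyme CYP2C9 beyond about 50% at 5 µM (limit read from the data); inactive means the rest.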 The list is a sample of the results.

molecular target: Cytochrome P450 2C9 (Homo sapiens) (UniProt P11712); assay: blockers of cytochrome P450 2C9 activity – biochemical, luminescence, ADME assay, primary screen (AID 777); details: CYP2C9 Supersomes, luciferin-H conversion, at 5 µM, hits give high values
Sequence (P11712 whole entry, looked up): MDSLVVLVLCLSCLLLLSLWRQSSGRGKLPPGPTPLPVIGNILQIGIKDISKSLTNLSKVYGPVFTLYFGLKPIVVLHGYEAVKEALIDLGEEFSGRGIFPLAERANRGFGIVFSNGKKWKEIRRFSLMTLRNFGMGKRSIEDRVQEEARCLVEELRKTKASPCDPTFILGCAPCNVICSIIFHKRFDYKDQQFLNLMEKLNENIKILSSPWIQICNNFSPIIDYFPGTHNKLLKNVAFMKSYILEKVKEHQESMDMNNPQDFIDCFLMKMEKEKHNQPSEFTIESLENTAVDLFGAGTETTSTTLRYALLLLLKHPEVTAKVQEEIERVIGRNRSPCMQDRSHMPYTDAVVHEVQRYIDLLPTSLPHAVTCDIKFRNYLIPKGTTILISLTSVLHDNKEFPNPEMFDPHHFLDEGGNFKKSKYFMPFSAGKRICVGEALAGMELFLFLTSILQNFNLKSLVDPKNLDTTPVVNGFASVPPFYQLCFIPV

| SMILES | inhibition |
| --- | --- |
| O=[N+]([O-])c1ccc(NCCCN2CCOCC2)c(Cl)c1 | 6.4% (inactive) |
| Cc1noc(C)c1C(=O)N(CC(=O)NC1CCCC1)Cc1ccccc1F | 26.2% (inactive) |
| N#Cc1nc(-c2ccc(OCc3ccccc3)cc2)oc1NCCCN1CCOCC1 | 41% (inactive) |
| COc1ccc(C(=O)Nc2ccc(F)cc2F)cc1 | 15.2% (inactive) |
| O=C(O)c1ccc(COCC(F)(F)F)cc1 | -1.6% (inactive) |
| CC(C)(CNCC(O)c1ccccc1)N1CCOCC1 (configuration not stated) | -3.5% (inactive) |
| Cc1csc(NC(=O)CN2CCCCCC2)n1 | 0.6% (inactive) |
| COc1cc(C2C(C(=O)OCCC#N)=C(C)NC3=C2S(=O)(=O)c2ccccc23)cc(OC)c1OC (configuration not stated) | 50.9% (active) |
| COc1ccc(CCNC(=O)CN(c2ccccc2)S(C)(=O)=O)cc1OC | 4.9% (inactive) |
| Cc1ccc(/C=N\n2c(-c3ccccc3)n[nH]c2=S)s1 | 13.6% (inactive) |
| COc1cccc(N2C(=O)C3CCCN3C2c2ccc(F)cc2)c1 (configuration not stated) | -9.4% (inactive) |
| COc1cccc(N2CCN(C3CC(=O)N(c4ccc(Cl)cc4)C3=O)CC2)c1 (configuration not stated) | 11.2% (inactive) |
| COC(=O)c1ccc(Oc2nc(Nc3ccc(F)cc3)nc(N3CCCC3)n2)cc1 | 31.9% (inactive) |
| C=CC[n+]1c(-c2ccc(C)cc2)csc1NNC(=O)Nc1ccccc1 | 8.5% (inactive) |
| COc1ccc(-c2nnc(SCC(=O)c3ccco3)n2-c2ccccc2)cc1 | -14.6% (inactive) |
| CCOC(=O)N1CCN(C(=O)c2cnc3n(c2=O)CCS3)CC1 | -13.7% (inactive) |
| CCN(CC)S(=O)(=O)c1ccc2[nH]cc(C(=O)NCCc3ccccc3)c(=O)c2c1 | 22.4% (inactive) |
| CCCn1c(SCC(=O)c2ccc3c(c2)OCCO3)nnc1C(C)C | 7.1% (inactive) |
| O=C1CCc2cc(S(=O)(=O)N3CCC(C(=O)NCc4ccccc4Cl)CC3)ccc2N1 | 24.7% (inactive) |
| O=C(Nc1cccc2ccccc12)c1onc2c1CCCC2 | -38.6% (inactive) |
| CC(=O)Nc1ccc(S(=O)(=O)N2CCN(CCCOc3cc(C)ccc3C)CC2)cc1 | 83.6% (active) |

| SMILES | inhibition |
| --- | --- |
| Cc1cccc(NC(=O)c2ccc(OCC(=O)NCc3ccccc3)cc2)c1C | -9.9% (inactive) |
| Cc1sc(NC(=S)NC(=O)c2cccs2)nc1-c1ccc(CC(C)C)cc1 | 14.4% (inactive) |
| CCCC(=O)N(CCc1ccccc1)Cc1nc2ccccc2c(=O)[nH]1 | 38.3% (inactive) |
| CC(C)Nc1nc(N(c2ccccc2)c2ccccc2)nc(-n2ccnc2)n1 | 29% (inactive) |
| CCOC(=O)c1cc2c(n(-c3ccc(C)cc3)c1=O)CCCC2=O | 12% (inactive) |
| Cc1nnc(N(Cc2ccco2)C(=O)c2ccno2)s1 | 11.2% (inactive) |
| COCCOC(=O)C1=C(C)NC(=O)CC1c1cc2c(cc1Br)OCO2 (configuration not stated) | 8.2% (inactive) |
| CC(=O)N1CCN(C(=O)c2cccc(S(=O)(=O)Nc3ccc(C)cc3)c2)CC1 | 0.3% (inactive) |
| CC(C)(C)N1CC(c2nc3ccccc3n2Cc2ccc(F)cc2)CC1=O (configuration not stated) | 22.8% (inactive) |
| CCOC(=O)N1CCC(NC(=O)c2cnn3ccccc23)CC1 | 9.8% (inactive) |
| COc1ccc(/C(O)=C2/C(=O)C(=O)N(CC3CCCO3)C2c2ccc(OC)c(OC)c2)cc1 (configuration not stated) | 35.9% (inactive) |
| C=CCNc1nc(N)c(C(=C(C#N)C#N)c2ccccc2)s1 | 69.6% (active) |
| CCOCCn1c(C(C)C)nc2ccccc21 | 5.1% (inactive) |
| Cc1ccccc1-c1nnn(CC(=O)c2ccc(S(=O)(=O)N3CCCC3)cc2)n1 | 9% (inactive) |
| CC(=O)Oc1cccc(N2C(=O)CC(Nc3ccc(N4CCOCC4)cc3)C2=O)c1 (configuration not stated) | 19.9% (inactive) |
| Cc1cc(=O)oc(C)c1C(=O)Nc1cnc2ccccc2c1 | 10.5% (inactive) |
| CCc1cc(C(c2ccccc2OC)N2CCOCC2)c(NC(=O)c2ccccc2)s1 (configuration not stated) | 85.2% (active) |
| N#CCSc1nc2ccc(N3CCOCC3)cc2c(=O)n1CCc1ccccc1 | 30.9% (inactive) |
| COc1ccc(OC)c(S(=O)(=O)Nc2ccccc2F)c1 | 57.6% (active) |
| O=C(Nc1ccc(-n2ccnc2P(=O)(O)c2ccccc2)cc1)c1ccccc1Br | 95.5% (active) |
| Cc1cc(=O)[nH]c(SCc2cc(Cl)ccc2OC(F)F)n1 | 76.4% (active) |

| SMILES | inhibition |
| --- | --- |
| COCCN(C(=O)c1ccco1)c1nnc(-c2ccc(OC)cc2)s1 | 9% (inactive) |
| COc1ccc(-c2cc(C(=O)n3cnc4ccccc43)c3ccccc3n2)cc1 | 92.5% (active) |
| COC(=O)CN1C(=O)C(O)=C(C(C)=O)C1c1ccc([N+](=O)[O-])cc1 (configuration not stated) | 3.5% (inactive) |
| O=S1(=O)C=C(SCCN2CCCC2)c2ccccc21 | 14% (inactive) |
| CC(C)C(NC(=O)c1cccc(S(=O)(=O)N2CCOCC2)c1)C(=O)NCCc1ccccn1 (configuration not stated) | -17.7% (inactive) |
| Cn1c(=O)oc2cc(S(=O)(=O)N3CCC(C(=O)Nc4ccc(OC(F)(F)F)cc4)CC3)ccc21 | -62.7% (inactive) |
| CC1CC(C)CN(C/C=C/c2ccccc2[N+](=O)[O-])C1 (configuration not stated) | 9.8% (inactive) |
| COc1ccc(OCC(=O)OCC(=O)Nc2ccc(S(=O)(=O)N3CCCCC3)cc2)cc1 | 63.1% (active) |
| CCC1SC2=NCCN2C1(O)c1ccc(Cl)cc1 (configuration not stated) | 30.8% (inactive) |
| O=C(NCc1cccnc1)c1cccnc1Sc1ccc(Cl)cc1 | 39.9% (inactive) |
| COc1ccc(-c2oc(/N=C/N3CCCC3)c(C#N)c2-c2ccc(OC)cc2)cc1 | 96.9% (active) |
| CCCC(=O)Nc1nnc(CC(=O)OCC)s1 | -12.8% (inactive) |
| O=C(Nc1cc(=O)[nH]c2ncnn12)c1ccccc1Cl | 5.6% (inactive) |
| COc1ccc(-c2nn(-c3ccccc3)cc2C(=O)Nc2nc(CC(C)=O)ns2)cc1 | 10.8% (inactive) |
| O=C(NCCN=C1NS(=O)(=O)c2ccccc21)c1ccc(S(=O)(=O)N2CCOCC2)cc1 | 46.2% (inactive) |
| CC(N=Cc1nc(-c2ccccc2)oc1O)c1ccccc1 (configuration not stated) | 66.7% (active) |
| O=C(NCC1CCCO1)/C(=C\c1ccco1)NC(=O)c1ccccc1 (configuration not stated) | -18.8% (inactive) |
| O=C(Cc1ccc(-n2c(=O)c3sccc3n(Cc3ccc(F)cc3)c2=O)cc1)NCc1ccco1 | 69.5% (active) |
| CCOC(=O)N1CCN(C(=O)C2CCN(S(C)(=O)=O)CC2)CC1 | -10.2% (inactive) |
| CN1/C(=C\C=C2\N=C(c3ccc(F)cc3)OC2=O)C(C)(C)c2ccccc21 | 64.7% (active) |
